Rows were chosen to be rich in hits. Some 12% of all compounds tested hit in one or more screens of this group.
OTUD3 inh = inhibitors of human OTUD3 deubiquitinase; OTU domain-containing protein 3 (Homo sapiens), Q5T2D3; purified OTUD3, Ub-rhodamine fluorescence, 2 h; inhibition, % at 25 µM; 0.7% of 47,000 active
USP30 inh = inhibitors of human USP30 deubiquitinase; Ubiquitin carboxyl-terminal hydrolase 30 (Homo sapiens), Q70CQ3; purified USP30, Ub-rhodamine cleavage fluorescence; inhibition, % at 25 µM; 5.3% of 47,000 active
USP17 inh = inhibitors of human USP17 deubiquitinase; Ubiquitin carboxyl-terminal hydrolase 17-like protein 5 (Homo sapiens), A8MUK1; purified USP17, Ub-rhodamine cleavage fluorescence, 3 h; inhibition, % at 50 µM; 6.5% of 47,000 active
Target sequence (A8MUK1 whole entry, looked up): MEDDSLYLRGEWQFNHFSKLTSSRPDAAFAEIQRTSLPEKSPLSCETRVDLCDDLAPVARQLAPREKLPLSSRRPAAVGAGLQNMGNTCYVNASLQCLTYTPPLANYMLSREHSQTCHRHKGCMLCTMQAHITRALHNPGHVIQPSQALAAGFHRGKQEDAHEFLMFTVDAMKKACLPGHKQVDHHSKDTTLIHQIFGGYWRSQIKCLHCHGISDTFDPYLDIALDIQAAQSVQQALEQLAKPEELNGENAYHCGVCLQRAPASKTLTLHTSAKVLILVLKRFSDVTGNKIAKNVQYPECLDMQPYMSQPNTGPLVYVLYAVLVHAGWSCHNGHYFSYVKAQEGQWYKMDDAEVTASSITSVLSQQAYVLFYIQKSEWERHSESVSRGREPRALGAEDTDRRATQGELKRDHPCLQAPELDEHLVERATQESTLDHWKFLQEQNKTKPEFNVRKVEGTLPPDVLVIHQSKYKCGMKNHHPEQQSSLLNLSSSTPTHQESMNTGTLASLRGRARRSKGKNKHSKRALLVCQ
USP28 inh = inhibitors of human USP28 deubiquitinase; 3% of 47,000 active; purified USP28, Ub-rhodamine cleavage fluorescence, 30 min; Ubiquitin carboxyl-terminal hydrolase 28 (Homo sapiens), Q96RU2; inhibition, % at 25 µM
An asterisk follows results filed as active; / = no result given. Cut-off read from the data, not from the text of the source: active = inhibition above about 30%; inactive = the rest.

SMILES	OTUD3 inh	USP30 inh	USP17 inh	USP28 inh
COc1cccc(NC(=O)N2CCC3(C2)C(=O)Nc2ccccc23)c1 (stereo not drawn)	-1	-13	-3	-5
Oc1ccc(-c2nc3ccc(Cl)cn3c2NC2CCCCC2)cc1	7	-6	67*	0
Cc1ccccc1Cn1c(=O)n(CCCC(=O)N2CCc3ccccc3C2)c(=O)c2ccccc21	22	47*	11	24
Cc1nc(-c2cccc(NC(=O)c3ccc(C)c(NC(=O)c4ccco4)c3)c2)cs1	17	28	43*	22
Cc1cccc(NC(=O)CN2C(=O)COc3cc(S(=O)(=O)N4CCCC4)ccc32)c1C	11	60*	19	21
CN(C)c1cccc(C(=O)NCc2[nH]nc3ccccc23)c1	2	15	6	11
O=C(Nc1ccc(-c2cn3ccsc3n2)cc1)c1ccc(Cl)c([N+](=O)[O-])c1	24	82*	12	32*
Cc1ccccc1-n1nc2c(c1NC(=O)c1ccc(F)c(F)c1)CS(=O)(=O)C2	-5	-2	-8	-4
CCN1CCN(C(=O)CCCN(c2ccccc2)S(C)(=O)=O)CC1	15	35*	62*	22
Cc1ccc([N+](=O)[O-])cc1S(=O)(=O)Nc1cc2sc(=O)oc2c2ccccc12	33*	-10	67*	61*
COc1ccc2[nH]cc(S(=O)(=O)c3ccc(C)c(F)c3)c(=O)c2c1	14	43*	59*	14
Fc1ccc(OCCn2c(COc3ccccc3)nc3ccccc32)cc1	4	16	23	27
Cc1ccc(NS(=O)(=O)c2cc(-c3[nH]ncc3C(=O)N3CCCCC3)oc2C)cc1	-10	-28	-14	-6
COc1ccccc1-n1cnc2cc(C(=O)NCCN3CCOCC3)ccc21	2	0	-1	-1
CCn1cc2nc(SCC(=O)NC3CCCC3)n(Cc3ccc(C)cc3)c(=O)c2n1	16	70*	63*	12
CCn1nccc1C1CCCN1S(=O)(=O)c1ccc2c(c1)OCCO2 (stereo not drawn)	2	8	-7	0
COc1c2n(c3ccccc13)[C@@]1(O)C(=O)N(C)C(=O)[C@@]1(O)c1c-2n(C)c2ccc(Cl)cc12	50*	-64	59*	42*
O=C(COC(=O)CCc1ccc(S(=O)(=O)N2CCOCC2)cc1)Nc1ccc2c(c1)OCCO2	9	20	/	65*
COc1ccccc1CN1CCC(Nc2nc3c(c(=O)[nH]2)CCCC3)CC1	-11	-1	-8	-10
Cc1cc(C)cc(NC(=O)c2cn(-c3cc(N4CCOCC4)ncn3)cn2)c1	-5	13	-27	-11
Cc1cccc(NC(=O)N2CCCC2c2cccs2)c1C (stereo not drawn)	-8	-14	-4	-7
CN(C)c1cc(N2CCCC(C)(C(=O)NCc3ccncc3)C2)ncn1 (stereo not drawn)	-9	-28	-14	-11
Cc1oc(-c2ccc(C(=O)NC3CC3)cc2)nc1CN1CCN(c2ccccc2)CC1	3	-3	-3	-1
CN1CCC(N(C)S(=O)(=O)c2ccc(NC(=O)c3cccc(OCc4ccccc4)c3)cc2)CC1	-18	0	-4	52*
O=C(Nc1ccccc1)c1ccnc(Nc2ccc(F)cc2)c1	2	7	30*	9
SMILES	OTUD3 inh	USP30 inh	USP17 inh	USP28 inh
O=C(c1ccc(Cl)cc1)c1c[nH]cc1-c1c(F)cccc1Cl	6	54*	32*	19
COc1cc(OC)cc(C(=O)N2CCN(c3nc(-c4ccccc4)no3)CC2)c1	-10	-21	-11	-11
COc1cccc(C(=O)Nc2cccn3nc(C)nc23)c1	6	23	7	3
Cc1cc(-c2cnc(NCc3cccc(F)c3)nc2[C@@H]2CCCO2)on1	10	21	18	35*
Cc1ccc2[nH]c3c(=O)n(CC4CCCO4)cnc3c2c1 (stereo not drawn)	3	44*	68*	-4
COc1cccc(OC)c1C(=O)C1CC(=O)Nc2n[nH]c(C)c21 (stereo not drawn)	0	5	-2	-2
Cc1ccccc1C(=O)c1c[nH]c(C(=O)O)c1	2	0	9	1
CC1CC(=O)c2cn3nc(-c4ccncc4)nc3nc2C1 (stereo not drawn)	2	7	5	0
CC(NC(=O)C1CCN(c2cnc(N3CCCC3)nc2)CC1)c1ccc(F)cc1 (stereo not drawn)	5	-37	-3	-6
Cc1nn(Cc2ccccc2)c2sc(C(=O)N3c4ccccc4CC3C)cc12 (stereo not drawn)	0	-8	-16	-1
